# According to PubChem BioAssay AID652257 (The Scripps Research Institute Molecular Screening Center, 2013):
# The campaign covered roughly 370,000 compounds. About 4,800 (1.3%) were called active.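 How the source made its calls: active means inhibition above about 21% made by adding two undisclosed values (limit read from the data); inactive means the rest.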 For the sample, actives were picked, then their nearest neighbours and some compounds at random.
# Target: Protein arginine N-methyltransferase 1 (Homo sapiens) (UniProt Q99873)
# Sequence (Q99873 whole entry, looked up): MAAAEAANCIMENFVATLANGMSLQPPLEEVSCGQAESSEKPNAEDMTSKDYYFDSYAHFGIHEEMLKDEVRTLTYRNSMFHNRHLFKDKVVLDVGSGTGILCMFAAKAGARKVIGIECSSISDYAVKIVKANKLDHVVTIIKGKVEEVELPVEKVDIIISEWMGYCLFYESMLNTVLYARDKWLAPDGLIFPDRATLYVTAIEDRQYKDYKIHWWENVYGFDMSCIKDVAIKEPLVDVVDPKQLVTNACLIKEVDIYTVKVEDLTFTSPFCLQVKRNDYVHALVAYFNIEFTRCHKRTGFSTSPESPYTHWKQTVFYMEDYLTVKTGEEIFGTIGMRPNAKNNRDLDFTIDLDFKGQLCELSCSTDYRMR
# Experiment: PRMT1 methyltransferase inhibitors, primary screen, biochemical, fluorescence polarization (AID 652257)
# Settings: recombinant PRMT1, activity-based probe fluorescence polarization; at 2.79 µM; stronger effect = higher value
row,SMILES,inhibition
1,Cn1c(SCC(=O)N2CCCc3ccccc32)nc2ccccc2c1=O,0.04% (inactive)
2,COc1ccc(N2CCN(CCNS(=O)(=O)c3ccc(Cl)s3)CC2)cc1,-1.47% (inactive)
3,O=C(CSc1nnc(-c2ccccc2)n1Cc1ccco1)Nc1ccccc1-c1ccccc1,12.6% (inactive)
4,Cc1c(NC(=O)/C=C/C(=O)O)cccc1[N+](=O)[O-],70.3% (active)
5,Cc1ccc(C)c(NC(=O)CCS(=O)(=O)c2ccccc2)c1,10% (inactive)
6,CCc1ccc(-n2c(=S)sc3c(=O)n(-c4ccccc4OC)c(=S)[nH]c32)cc1,84.4% (active)
7,O=C(CSc1nc2ccccc2s1)N=Nc1c(O)[nH]c2ccccc12,2.56% (inactive)
8,O=C1CC[C@@]23CCCN2C(=O)CCC[C@H]3[C@H]1Cc1ccccc1,2.04% (inactive)
9,Cc1ccc(S(=O)(=O)CCC(=O)OCC(=O)N(C)C2CCS(=O)(=O)C2)cc1 (stereo not drawn),1.31% (inactive)
10,COc1ccccc1-c1c(C#N)c(N)nc2c1CCC2,-2.76% (inactive)
11,COc1cccc(NC(=O)COC(=O)/C=C/c2ccco2)c1,34.6% (active)
12,COc1ccc(NC(=O)C2C3CCC(O3)C2C(=O)O)cc1OC (stereo not drawn),1.91% (inactive)
13,COc1ncnc2c1N=C1CC(C)(C)CC(N)=C1S2,33.2% (active)
14,CCn1c(C)c(C)c2cc(C(=O)N3CCN(c4cccc(C)c4C)CC3)ccc21,2.44% (inactive)
15,CC(=O)N1CCCN(C2=Nc3ccccc3Sc3ccccc32)CC1,-2.73% (inactive)
16,Cc1cc2nc3c(=O)[nH]c(=O)nc-3n(C[C@H](O)[C@H](O)[C@H](O)CO)c2cc1C,85.4% (active)
17,CN(C(=O)c1cccc([N+](=O)[O-])c1)c1ccccc1C(=O)NCc1ccccc1,0.8% (inactive)
18,CC(C)CNC(=O)COC(=O)/C=C/c1ccco1,3.56% (inactive)
19,COC(=O)CC1CCc2cc(C)cc(C(CC(C)C)NC(=O)[C@H](CC(C)C)NC(=O)OCc3ccccc3)c2O1 (stereo partly drawn),-2.67% (inactive)
20,COc1ccc(N(C)C(=O)C2CCN(S(=O)(=O)c3cccc4nsnc34)CC2)cc1,-1.3% (inactive)
21,O=C(NCCCN1CCN(c2ccc(F)cc2)CC1)Nc1ccc([N+](=O)[O-])cc1,-0.66% (inactive)
22,COc1ccc(NC(=O)CN(C)C(=O)c2cc(C)oc2C)cc1,-0.84% (inactive)

row,SMILES,inhibition
1,CCOc1ccc(-n2cnnn2)cc1S(=O)(=O)N1CCC(C)CC1C (stereo not drawn),-4.54% (inactive)
2,Cn1ccnc1SCC(=O)Nc1ccc2c(c1)OCCO2,5.34% (inactive)
3,CCN(C(=O)[C@@H](C1CC1)[C@@H](O)c1ccc2ccccc2c1)c1ccccc1,-0.98% (inactive)
4,Cc1cccc(N2CCN(C(=O)c3cc4c(=O)[nH]c5ccccc5c4n3C)CC2)c1C,-1.76% (inactive)
5,N#CC1(NC(=O)COC(=O)Cc2n[nH]c(=O)c3ccccc23)CCCCC1,1.07% (inactive)
6,Cc1nnc(SCC(=O)NC2CCCC2)s1,-0.7% (inactive)
7,COC(C[C@@H](O)[C@H](C)[C@H](O)COCc1ccccc1)OC,-0.18% (inactive)
8,COc1cc(NC(=S)N2CCCC(C)C2)cc(OC)c1OC (stereo not drawn),5.72% (inactive)
9,COC(=O)c1cccnc1NC(=S)NC(C)C,-1.9% (inactive)
10,O=C(Nc1cccc(S(=O)(=O)N2CCOCC2)c1)C12CC3CC(CC(C3)C1)C2,2.62% (inactive)
11,CC1(C(=O)NCc2ccc3c(c2)OCO3)CCN1C(=O)Cc1cccc2ccccc12 (stereo not drawn),24.5% (active)
12,Cc1ccc(Cn2cc(COC(=O)N(C)Cc3ccccc3)nn2)cc1,0.99% (inactive)
13,Cc1ccnc(-n2sc3ccccc3c2=O)n1,90.7% (active)
14,CN1[C@H](Cc2ccccc2)COc2cccc(N3CCSCC3)c2S1(=O)=O,6.45% (inactive)
15,N#CC1=C(N)Oc2c(sc3ccccc23)C1c1ccco1 (stereo not drawn),26.8% (active)
16,CCOC(=O)N1CCN(C(c2cccnc2)c2ccc3cccnc3c2O)CC1 (stereo not drawn),26.1% (active)
17,CCOC(=O)c1c(N)c(C#N)nn1-c1ccccc1C(=O)OC,6.05% (inactive)
18,CCOc1ccc(CCNC(=O)COC(=O)C2CCN(c3ccc(C(F)(F)F)cn3)CC2)cc1OCC,-0.97% (inactive)
19,CN(C)C(=O)N=NC(=O)N(C)C,27.4% (active)
20,CSc1nsc(SCC(=O)Nc2cc(C(=O)O)ccc2C)n1,20.1% (inactive)
21,CC[C@]1(O)C[C@@H]2CN(CCc3c([nH]c4ccccc34)[C@@](C(=O)OC)(c3cc4c(cc3OC)N(C)[C@H]3[C@@](O)(C(=O)OC)[C@H](OC(C)=O)[C@]5(CC)C=CCN6CC[C@]43[C@@H]65)C2)C1,4.62% (inactive)
22,Cc1cc(C(=O)Nc2ccc(C)c(S(=O)(=O)N3CCOCC3)c2)c2ccccc2n1,0.88% (inactive)

row,SMILES,inhibition
1,COC(CNC(=O)[C@H](Cc1ccccc1)NC1(C(=O)NC2CCCCC2)CCCCC1)OC,-5.82% (inactive)
2,CCOc1cccc(/C=N/N2C(=O)CSC2=S)c1O,63.6% (active)
3,CNC(=O)NC(=O)CSc1nnc(-c2ccc(F)cc2)n1CC1CCCO1 (stereo not drawn),2.71% (inactive)
4,COc1ccccc1-c1nnc(NC(=O)c2ccc3ncsc3c2)o1,9.47% (inactive)
5,CC(=O)NC1=NC(=O)CS1,71.7% (active)
6,O=S(=O)(Cc1nnnn1-c1ccc(Br)cc1)c1ccc(F)cc1,-3.12% (inactive)
7,C#CCCN([C@H](C(=O)OC)C(C)C)S(=O)(=O)c1ccc(F)cc1Br,1.71% (inactive)
8,COc1cc(C(=O)N/C(=C\c2cn(C)c3ccccc23)C(=O)N2CCOCC2)cc(OC)c1OC,4.22% (inactive)
9,Cc1[nH]c2ccccc2c1C(=O)C(C)Sc1nnc(C2CC2)o1 (stereo not drawn),2.13% (inactive)
10,CCOCc1c(C(=O)N2CCN(Cc3ccc(Br)s3)CC2)oc2ccccc12,-1.1% (inactive)
11,O=C(CC1N=C2c3ccccc3N=C(SCc3ccccc3Cl)N2C1=O)NCc1ccco1 (stereo not drawn),26.2% (active)
12,CCCCSc1[nH]c(=O)c(C(=O)OCC)cc1C#N,5.58% (inactive)
13,CNc1cncc(-c2ccc(NS(C)(=O)=O)cc2)n1,4.53% (inactive)
14,C=CS(=O)(=O)N(Cc1nnn(Cc2ccccc2)c1Br)[C@H](C(=O)OC)C(C)C,-6.2% (inactive)
15,CCOC(=O)[C@@]12CN(C(=O)OC(C)(C)C)CC=C1N(Cc1ccc(OC)cc1)C(=O)[C@H]2CC(=O)NCc1ccc(OC)c(OC)c1,-3.24% (inactive)
16,CCn1c(SCC(C)=O)nc2sc3c(c2c1=O)CCCC3,-4.09% (inactive)
17,CCOCCn1c(C(C)C)nc2ccccc21,-1.59% (inactive)
18,CC(NCc1ccco1)C(=O)N1CCCCC1 (stereo not drawn),-2.09% (inactive)
19,Cc1ccc(C(=O)CSc2nc3ccccc3c(=O)n2N)o1,6.79% (inactive)
20,N#C/C(=C\c1ccccc1)c1n[nH]c(Cn2cncn2)n1,-3.96% (inactive)
21,CCN(CC)C(=O)CSc1nnc(CNc2ccc(F)cc2)n1Cc1ccco1,10.1% (inactive)
22,CCOC(=O)[C@]12CCCC=C1N(CCCOC)C(=O)[C@@H]2CC(=O)N1CCOCC1,-11.2% (inactive)

row,SMILES,inhibition
1,O=C(CSc1nc2ccccc2n1Cc1ccccc1)NNC(=S)Nc1ccccc1,1.31% (inactive)
2,Cc1cc(C)n2ncc(C(=O)Nc3ccc4c(c3)OCCO4)c2n1,-2.31% (inactive)
3,O=C(CN1CCc2ccccc21)NC(c1ccccc1)c1ccccc1,-3.28% (inactive)
4,COc1cc(NC(=O)CSC(=S)N2CCCC2)c(OC)cc1Cl,8.65% (inactive)
5,CCCCCCCCNS(=O)(=O)/C=C/c1cc(C)ccc1CNC(=O)OC(C)(C)C,-0.82% (inactive)
6,COc1ccc([C@H]2OC(=O)C[C@H]2C(=O)N2CCN(c3ccccc3F)CC2)cc1OC,-4.27% (inactive)
7,COc1ccc2[nH]c(=O)c(CN(CC3CCCO3)C(=O)Nc3ccccc3)cc2c1 (stereo not drawn),-3.84% (inactive)
8,O=C(OC12CC3CC(CC(C3)C1)C2)c1ccc(NCc2cc(O)ccc2O)cc1,19.5% (inactive)
9,COc1ccc(C(=O)NC(=O)CSc2nnc(-c3ccco3)n2-c2ccccc2)cc1,4.1% (inactive)
10,COc1ccc(-n2c(COc3ccc(C)cc3)nnc2SCC(=O)Nc2ccc(Oc3ccccc3)cc2)cc1,-3.87% (inactive)
11,N#Cc1ccccc1S(=O)(=O)N1CCN(Cc2c(O)ccc3ccccc23)CC1,34.5% (active)
12,O=c1ccc2c(-c3ccccc3S(=O)(=O)O)c3ccc(O)c(O)c3oc-2c1O,66.9% (active)
13,CCCn1c(C(O)c2cc(OC)ccc2OC)nc2ccccc21 (stereo not drawn),23.1% (active)
14,Cc1nc(CNc2ncnc3ccc(-c4ccc5c(c4)OCO5)cc23)cs1,6.73% (inactive)
15,C[n+]1ccc(/C=C/c2c[nH]c3ccccc23)cc1,4.53% (inactive)
16,CCOC(=O)c1ccn(-c2nc(-c3ccco3)cc(C(F)(F)F)n2)n1,3.19% (inactive)
17,CCOc1ccc(-n2c(SCC(=O)Nc3cc(C)c(NC(=O)c4ccccc4)cc3OC)nnc2-c2cccs2)cc1,2.3% (inactive)
18,C=CCn1c(=S)[nH]c2scc(-c3ccco3)c2c1=O,38.1% (active)
19,CCCCC(=O)NC(c1ccc(OC)c(OC)c1)c1ccc2cccnc2c1O (stereo not drawn),-1.04% (inactive)
20,CCN(CC)C(=O)CC[C@H]1CC[C@]2(CCCN(Cc3ccc(Cl)cc3)C2)O1,-4.34% (inactive)
21,CCOC(=O)/C=C/C(=O)OCC(=O)NC(c1ccccc1)c1ccccc1,8.52% (inactive)
22,Cc1ccc2c(c1)N(CCCC(=O)NCc1cccnc1)C(=O)CO2,0.38% (inactive)
